Potency estimated from few doses data for five molecules are collected here from paper PMC11062922 (Nature Chemical Biology, 2023).

Each structure is given as a SMILES string. Like-named read-outs stand apart in the source and are kept apart here.

What all share (design): species or system human, MV4-11 + K-562 + COLO205 + SK-N-BE2 + OVCAR-8
For one assay, the system named is CDK12. The settings on record: read-out: apparent Kd; compound concentrations: 100 nM and 1000 nM (sheet 'Samples'), CATDS: 0.16242687072241299; n = 1.
A further assay concerns CDK13. To be noted: read-out: apparent Kd; compound concentrations: 100 nM and 1000 nM (sheet 'Samples'), CATDS: 0.16446533875215399; n = 1.
For a further assay, the system named is MAPK10. The settings on record: read-out: apparent Kd; compound concentrations: 100 nM and 1000 nM (sheet 'Samples'), CATDS: 0.33495043269217101; n = 1.
A further assay concerns MAPK8. To be noted: read-out: apparent Kd; compound concentrations: 100 nM and 1000 nM (sheet 'Samples'), CATDS: 0.17846593111563799; n = 1.
In the next assay the test system is MAPK9. The settings on record: read-out: apparent Kd, compound concentrations: 100 nM and 1000 nM (sheet 'Samples'), n = 1.
The subject of a further assay is CDK16. The settings on record: read-out: apparent Kd, compound concentrations: 100 nM and 1000 nM (sheet 'Samples'), n = 1.
For the next assay, the system named is CDK2. To be noted: read-out: apparent Kd, compound concentrations: 100 nM and 1000 nM (sheet 'Samples'), n = 1.
Another assay has as its system NUAK1. To be noted: read-out: apparent Kd; compound concentrations: 100 nM and 1000 nM (sheet 'Samples'), CATDS: 0.20890182477098199; n = 1.
For a further assay, the system named is NUAK2. The settings on record: read-out: apparent Kd; compound concentrations: 100 nM and 1000 nM (sheet 'Samples'), CATDS: 0.14838950263404099; n = 1.
The next assay has as its system STK3. The settings on record: read-out: apparent Kd; compound concentrations: 100 nM and 1000 nM (sheet 'Samples'), CATDS: 0.13207546439769999; n = 1.
The subject of another assay is STK4. To be noted: read-out: apparent Kd; compound concentrations: 100 nM and 1000 nM (sheet 'Samples'), CATDS: 0.136772712102746; n = 1.
Another assay relates to CDC42. The settings on record: read-out: apparent Kd; compound concentrations:100 nM and 1000 nM (sheet 'Samples'); n = 1.
For a further assay, the system named is T1, DJA1.
T1 construct: gene DNAJA1
To be noted: read-out: apparent Kd, n = 1.

The next assay has as its system PRKCQ. The settings on record: read-out: apparent Kd; compound concentrations:100 nM and 1000 nM (sheet 'Samples'); n = 1.
Another assay concerns GSK3A. The settings on record: read-out: apparent Kd, compound concentrations: 100 nM and 1000 nM (sheet 'Samples'), n = 1.
Another assay concerns GSK3B. To be noted: read-out: apparent Kd, compound concentrations: 100 nM and 1000 nM (sheet 'Samples'), n = 1.
A further assay relates to NQO2. To be noted: read-out: apparent Kd, compound concentrations: 100 nM and 1000 nM (sheet 'Samples'), n = 1.
For another assay, the system named is PDXK. The settings on record: read-out: apparent Kd; compound concentrations: 100 nM and 1000 nM (sheet 'Samples'), CATDS: 0.14245217988019501; n = 1.
In a further assay the test system is CDK17. The settings on record: read-out: apparent Kd; compound concentrations: 100 nM and 1000 nM (sheet 'Samples'), CATDS: 5.2851487986603697E-2; n = 1.
For a further assay, the system named is CDK6. The settings on record: read-out: apparent Kd; compound concentrations: 100 nM and 1000 nM (sheet 'Samples'), CATDS: 5.8978881187618598E-2; n = 1.
Another assay deals with CDK9. To be noted: read-out: apparent Kd; compound concentrations: 100 nM and 1000 nM (sheet 'Samples'), CATDS: 7.0025924153680405E-2; n = 1.
For a further assay, the system named is CDKL5. To be noted: read-out: apparent Kd; compound concentrations: 100 nM and 1000 nM (sheet 'Samples'), CATDS: 0.107974532487744; n = 1.
A further assay deals with DYRK1A. The settings on record: read-out: apparent Kd; compound concentrations: 100 nM and 1000 nM (sheet 'Samples'), CATDS: 7.1113198150105694E-2; n = 1.
A further assay deals with MAPK14. To be noted: read-out: apparent Kd; compound concentrations: 100 nM and 1000 nM (sheet 'Samples'), CATDS: 5.6581371759273497E-2; n = 1.
The next assay concerns MAPK7. The settings on record: read-out: apparent Kd; compound concentrations: 100 nM and 1000 nM (sheet 'Samples'), CATDS: 4.4821094432651497E-2; n = 1.
The next assay has as its system MELK. To be noted: read-out: apparent Kd; compound concentrations: 100 nM and 1000 nM (sheet 'Samples'), CATDS: 4.5559662583992203E-2; n = 1.
For the next assay, the system named is PRKD2. To be noted: read-out: apparent Kd; compound concentrations: 100 nM and 1000 nM (sheet 'Samples'), CATDS: 5.0441088598544299E-2; n = 1.
In a further assay the test system is TP53RK. The settings on record: read-out: apparent Kd; compound concentrations: 100 nM and 1000 nM (sheet 'Samples'), CATDS: 4.9816696124222203E-2; n = 1.

Consider `CN(C)C/C=C/C(=O)Nc1ccc(C(=O)N2CCC[C@@H](Nc3ncc(Cl)c(-c4c[nH]c5ccccc45)n3)C2)cc1` [THZ531], for which the potency estimated from few doses in the assay with CDK12 was 1800 nM; in the assay with CDK13, 1740 nM; in the assay with MAPK10 it was 434 nM; in the assay on MAPK8 it was 1410 nM; in the assay on MAPK9 (CATDS: 0.23956411042419101) it was 760 nM.

Regarding `CC(C)=Cc1cccc2c1/C(=N/Nc1ccc(S(N)(=O)=O)cc1)C(=O)N2` [GW396574X], the potency estimated from few doses in the assay on CDK16 (CATDS: 0.172165115049177) was 778 nM; in the assay on CDK2 (CATDS: 0.26435202316191703), 366 nM; with NUAK1, 539 nM; in the assay with NUAK2 it was 1080 nM; in the assay with STK3 it was 1470 nM; with STK4 it was 1330 nM.

Turning to `CNc1nc(-c2ccc3c(N)n[nH]c3c2)cc(N2C[C@@H](C(=O)Nc3ccccc3)CC[C@H]2C)n1` [GSK2298859A], the potency estimated from few doses with CDC42 was 2140 nM; in the assay with DJA1 (compound concentrations:100 nM and 1000 nM (sheet 'Samples')) it was 880 nM; with PRKCQ it was 1800 nM.

For the molecule `Cn1cc(C2=C(c3cccc(Br)c3)C(=O)NC2=O)c2ccccc21` [RO0317625-000], the potency estimated from few doses is 2310 nM with CDK16 (CATDS: 0.11881037811930099); 881 nM in the assay on DJA1 (compound concentrations: 100 nM and 1000 nM (sheet 'Samples'), CATDS: 0.17087221308304101); 574 nM in the assay on GSK3A (CATDS: 0.21400406250920001); 447 nM in the assay with GSK3B (CATDS: 0.248828524546996); 935 nM with NQO2 (CATDS: 0.16613061012500299); 1340 nM in the assay with PDXK.

Take `CCC(NN(C)C)=C1C(=O)Nc2ccc(C(C)=O)cc21` [BI00036838]: the potency estimated from few doses in the assay with CDK16 (CATDS: 6.3187514520784194E-2) was 753 nM; with CDK17 it was 1210 nM; with CDK2 (CATDS: 4.7813901315705599E-2), 1640 nM; in the assay on CDK6 it was 895 nM; in the assay with CDK9, 590 nM; with CDKL5, 233 nM. The potency estimated from few doses is 569 nM in the assay on DYRK1A; 27.3 nM in the assay on GSK3A (CATDS: 0.31666625502072798); 15 nM in the assay on GSK3B (CATDS: 0.45532128509290898); 999 nM in the assay on MAPK14; 2060 nM in the assay with MAPK7; 1750 nM in the assay on MAPK9 (CATDS: 4.6942214024324101E-2). In addition, the potency estimated from few doses in the assay on MELK is 1940 nM; in the assay with NQO2 (CATDS: 5.78366102928662E-2), 942 nM; in the assay on PRKD2, 1390 nM; with TP53RK it was 1440 nM.
